Among all 290,000 compounds or so, about 1,800 (0.62%) were called active. Many of the other results were omitted from the sample, so actives are more common in it than they were. Unmarked numbers belong to inactive results. Cut-off read from the data, not from the text of the source: active = inhibition above about 50%; inactive = the rest.
Test: inhibition of NOD2-driven NF-kB reporter – cell-based, luminescence, uHTS, HEK293 (AID 1566)
Settings: HEK293 NOD2/NF-kB luciferase reporter, at 4 µM, stronger effect = higher value

Structure (SMILES)	inhibition
CC(=O)Nc1cc(C(=O)N2CCC3(CC2)OCCO3)ccc1S(=O)(=O)c1ccc(Cl)cc1	6.8%
COC(=O)C(C)NC(=S)N1CC2C[C@@H](C1)Cn1c2cccc1=O (some centres not stated)	14.9%
CC(C)c1oc(=O)cc2c1[C@@H](O)[C@H]1OC(=O)[C@@]3(C)C[C@@H](O)[C@@H](O)[C@@]2(C)C13 (some centres not stated)	64.6% (active)
CCn1c(O)c(C=Nc2ccc(N3CCOCC3)cc2)c(=O)n(CC)c1=S	22.7%
CC(Cc1ccsc1)NCc1cn[nH]c1-c1ccc(F)cc1F (configuration not stated)	10.2%
C[C@H]1C[C@@H](C)C(=O)[C@@H]([C@H](O)CC2CC(=O)NC(=O)C2)C1	73% (active)
CCC(=O)Nc1cc(C(=O)N2CCC3(CC2)OCCO3)ccc1S(=O)(=O)c1ccc(C)cc1	0.8%
O=C(Nc1ccc(OC(=O)N2CCCCC2)cc1)N1CCOCC1	62.5% (active)
O=C(c1ccc(N2CCCCCC2)c([N+](=O)[O-])c1)N1CCC2(CC1)OCCO2	73.2% (active)
O=C(Nc1ccc(OC(=O)N2CCCC2)cc1)N1CCOCC1	12.5%
COc1cc(N2CCOCC2)ccc1/C=C1\C(=O)NC(=O)N(C2CCCCC2)C1=O	12%
CN1CC(C(=O)c2ccc([N+](=O)[O-])cc2)C(c2ccc(Cl)cc2)C1 (configuration not stated)	16.2%
O=C(CCNC(=O)N1C[C@H]2C[C@@H](C1)c1cccc(=O)n1C2)Nc1cccc(Cl)c1	13.1%
CC(=O)Nc1cc(C(=O)N2CCC3(CC2)OCCO3)ccc1S(=O)(=O)c1ccc(C)cc1	52.9% (active)
O=C(COc1ccc2ccc(=O)oc2c1)N1C[C@H]2C[C@@H](C1)c1cccc(=O)n1C2	-2.7%
CC1CCCN(c2ccc(C(=O)N3CCC4(CC3)OCCO4)cc2[N+](=O)[O-])C1 (configuration not stated)	15.8%
COCCN1C(=O)NC(=O)/C(=C\c2ccc(Br)cc2)C1=O	0.7%
CCOC(=O)C1=CC(=C2C(=O)N(CC)C(=S)N(CC)C2=O)c2ccccc2O1	18.1%
CC(C)c1oc(=O)cc2c1[C@@H](O)[C@H]1OC(=O)[C@@]3(C)CC[C@@H](O)[C@@]2(C)C13 (some centres not stated)	20%
O=C(Nc1cccc(OC(=O)N2CCCCC2)c1)N1CCOCC1	-0.1%
O=C(c1ccc(N2CCCCC2)c([N+](=O)[O-])c1)N1CCC2(CC1)OCCO2	9.1%
COC(=O)c1nc(-c2ccc3c(n2)C(=O)C(N)=C(OC)C3=O)c(N)c(-c2ccc(OC)c(OC)c2O)c1C	57.2% (active)

From PubChem BioAssay AID1566 (Sanford-Burnham Center for Chemical Genomics, 2009)
